Measured values reported in PubChem BioAssay AID652017 (The Scripps Research Institute Molecular Screening Center, 2013).
About 3,800 (1%) of roughly 370,000 compounds were called active. This is one part of a sample in which actives are shown more often than they occur. Cut-off read from the data, not from the text of the source: active = activation above about 7.8%; inactive = the rest.

test: SMARCA2 (BRM) function activators, primary screen, cell-based, luminescence, high throughput (AID 652017); conditions: MG213 cells, MMTV-luciferase reporter, dexamethasone, overnight; at 9.1 µM; stronger effect = higher value;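 note: 0% = vehicle wells and 100% = reference activator wells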

activation, inactive:
Cc1ccccc1C(=O)O -3.71%
O=C(c1cc(COc2ccc(F)cc2F)on1)N1CCOCC1 2.32%
CCOC(=O)c1csc(NC(=O)C2CCCN(S(=O)(=O)c3ccc(Cl)s3)C2)n1 (stereo not drawn) -3.75%
Cn1c(SCC(=O)c2ccccc2)ncc(C(=O)Nc2ccc(F)cc2)c1=O -2.22%
CC(NC(=S)Nc1ccc(OC(F)F)cc1)c1ccc(F)cc1 (stereo not drawn) -2.75%
COC(=O)[C@]12C[C@H](CC(=O)N3CCN(C(=O)C4CC4)CC3)C(=O)N(CCC3=CCCCC3)C1=C[C@H](C(C)C)O[C@@H]2C1CC1 0.49%
O=C(CCCCCN1C(=O)C2C3C=CC(C3)C2C1=O)Nc1ccccn1 (stereo not drawn) -1.58%
O=C(CCCCCCCC(=O)N1CCCCC1)N1CCCCC1 -4.31%
Cc1sc2nc(SCC(=O)c3ccc(O)c(O)c3)n(Cc3ccco3)c(=O)c2c1C -5.31%
COc1cccc(CNC(=O)[C@H]2CCCN2C(=O)[C@H]2CCCN2C(=O)c2ccc(F)cc2)c1 -5.59%
Cc1ccccc1CN1CCCCC(NC(=O)Nc2ccccc2F)C1=O (stereo not drawn) -2.59%
COc1ccc(-n2c(SCC(=O)Nc3ccccc3-c3ccccc3)nnc2-c2cccnc2)cc1 -4.88%
CCCCNC(=O)C[C@H]1C(=O)N(Cc2ccc(OC)cc2)C2=CCCC[C@@]21C(=O)OCC -1.43%
COc1cc(NC(=O)C2CCCN(S(=O)(=O)c3ccc(C(C)(C)C)cc3)C2)cc(OC)c1 (stereo not drawn) 2.08%
C=CCn1c(SCC(=O)/C(C#N)=C(\C)N)nc2sc(C)c(C)c2c1=O -1.26%
COc1ccc(S[C@]2(C(=O)N(C)C)CC(=O)N(c3ccc(OC)cc3)[C@@H]2c2ccc(OC)cc2)cc1 2.23%
CCCCN1CCN(C(=O)c2ccc3c(c2)NC(=O)C(C)(C)O3)CC1 2.59%
O=C(c1cc(C2CCCCN2S(=O)(=O)c2ccccc2)on1)N1CCOCC1 (stereo not drawn) -0.23%
Cc1cc(C)cc(NC(=O)N2CCC(N(C)CCC(C)C)CC2)c1 -3.63%
COC(=O)Cc1ccc(NC(=S)NCc2ccco2)cc1 -1.02%
Cc1ccc(S(=O)(=O)NCc2nc3ccccc3c(=O)n2N)cc1 -5.01%
CCOC(=O)CCCNC(=O)COC(=O)c1cc(Br)c(Br)s1 -1.12%
CCOC(=O)C1C(c2ccc(O)cc2)NC(=O)NC1(O)C(F)(F)F (stereo not drawn) -2.11%
COc1ccc(OCC(=O)NCCc2ccc(S(N)(=O)=O)cc2)cc1 2.09%
C=CCN1C(=O)[C@H](CC(=O)NCCCN2CCCC2=O)[C@@]2(C(=O)OCC)CCCC=C12 -0.89%
Cc1ccccc1CN1CCCCC(NC(=O)c2cccc(C#N)c2)C1=O (stereo not drawn) -3.87%
Cc1ccc(C2=C/C(=C\c3cccnc3)C(=O)O2)cc1 5.23%
COc1ccc(-n2c(COc3ccccc3)nnc2SCC(=O)Nc2ccc3c(c2)OCO3)cc1 -4.96%
COc1cccc(N(C)C(=O)[C@@H](C)[C@@H](O)c2ccc3ccccc3c2)c1 -2.05%
CC(CCN1CCC(C(O)(c2ccccc2)c2ccccc2)CC1)Oc1ccc(C(F)(F)F)cc1 (stereo not drawn) 0.64%
O=C(CCC(=O)c1cccs1)NC1CCCCCC1 -4.41%
COc1ccc(S(=O)(=O)N(CC(=O)N/N=C/c2ccc(C(=O)O)cc2)Cc2ccccc2)cc1OC 0.18%
COc1cccc(C(=O)Nc2nnc(S(=O)(=O)N3CCOCC3)s2)c1 -2.26%
CC(C)(C)OC(=O)NCc1cc(F)ccc1/C=C/S(=O)(=O)NCCc1ccccc1 -3.29%
COc1ccc(C)cc1N(C)C(=O)c1coc(=O)c2ccccc12 -4.4%
CC(=O)Nc1cc(-c2ccc(N3CCN(C)CC3)cc2)cn2c(-c3cccc(C(=O)N(C)C)c3)cnc12 5.35%
O=C(Cn1ncc2c3ccccc3n(Cc3ccccc3)c2c1=O)NCc1ccccn1 -0.48%
COc1ccc(N2CCN(C(=S)Nc3ccc(S(N)(=O)=O)cc3)CC2)cc1 -1.43%
COc1ccc(/C=C2\CC3(OC(C)=O)CCCN2C3)cc1 (stereo not drawn) -1.45%
Cc1c(C#N)c(NC(=O)c2ccccc2)n(Cc2ccccc2)c1C -1.06%
Cc1ccc(S(=O)(=O)N2C[C@@H]3CCCC[C@@H]3[C@@H](C)[C@H]2c2cn(Cc3ccccc3)c3ccc(F)cc23)cc1 -2.92%
CCOC(=O)c1c(NC(=S)SC)sc(C(=O)N2CCc3ccccc3C2)c1C -2.6%
COc1ccccc1Nc1nnc(SC(C)C(=O)NC2CC2)s1 (stereo not drawn) -2.93%
CC(CCN1CCC(C(O)(c2ccccc2)c2ccccc2)CC1)Oc1ccc(Cl)cc1 (stereo not drawn) -5.29%
CC(C)Cc1nnc(NC(=O)CCC(=O)Nc2ccc3cn[nH]c3c2)s1 -4%
C=CCn1c(SCC(N)=O)nnc1-c1ccccc1OC -5.95%
COc1ccc(-c2cc(C3CCN(c4ncccc4[N+](=O)[O-])CC3)[nH]n2)cc1 -2.21%
O=C(NCc1cccs1)C1CCN(S(=O)(=O)c2ccccc2[N+](=O)[O-])CC1 -3.33%
O=C(COC(=O)C1CC2C=CC1C2)Nc1ccccc1 (stereo not drawn) -3.49%
COCc1nc2ccccc2n1Cc1ccccc1Br -3.44%
CC(=O)N1CCc2cc(S(=O)(=O)NCCC(=O)N3CCCC3)ccc21 -4.7%
N#Cc1ccc(OC[C@@H](O)CN2CCC(C(O)(c3ccccc3)c3ccccc3)CC2)c(F)c1 1.41%
COc1ccc(C(=O)Nc2ccnn2C2CCN(Cc3ccncc3)CC2)cc1 -1.75%
O=C1Nc2ccccc2OC1CC(=O)N1CCCCCCC1 (stereo not drawn) 0.95%
COc1ccc(C(=O)NCC[N+](C)(C)C)cc1 -4.72%
CC1CCN(c2ccc(C(=O)O)cc2NS(=O)(=O)c2ccc(Br)s2)CC1 0.67%
CCC(CO)Nc1cccc2c1S(=O)(=O)N(Cc1cn(Cc3ccccc3C(F)(F)F)nn1)Cc1ccccc1O2 (stereo not drawn) -1.93%
CC(C)(C)n1nc(C2CC2)c(Br)c1NC(=O)c1ccccc1F -3.81%
COC(=O)C[C@@H]1CC[C@@H]2[C@H](COc3ccc(NC(=O)c4cccc(F)c4)cc3C(=O)N2C)O1 -3.28%
COC(=O)[C@H](C(C)C)N(CCCc1cn(Cc2ccccc2)nn1)S(=O)(=O)c1ccc(F)cc1Br -0.98%
COC(=O)[C@@]12CCCCC3=C1N(CCC3)C(=O)[C@H]2CC(=O)NCc1cccc2ccccc12 -2.69%
CCOC(=O)c1nnn(CC(=O)Nc2cccc(F)c2)c1C(=O)OCC -2.09%
Cc1nn(Cc2ccc(F)cc2)c(C)c1NC(=O)c1noc2c1CCc1ccccc1-2 -4.67%
NC1=NN(c2cccc(C(=O)O)c2)C(=O)C1 -1.73%
Nc1ccc2c(c1)C(=Cc1cccnc1)c1ccccc1-2 0.27%
CCOC(=O)[C@]12CCCC=C1N(Cc1ccc(OC)cc1)C(=O)[C@@H]2CC(=O)NCc1cccs1 -2.09%
CN[C@H]1C[C@H]2c3cc(N4CCOCC4)ccc3CCN2C[C@H]1[C@H](C)O -3.84%
CN1C(=O)C2(OCCCO2)c2cc(Cl)ccc21 -0.14%
CS(=O)(=O)N1CCN(C(=O)CSc2ccccc2)CC1 -2.96%
CS(=O)(=O)c1ccc(C(=O)NNC(=O)c2cccs2)cc1 -1.1%
O=C(CCNS(=O)(=O)c1ccccc1)NCCCc1ccccc1 -1.66%
O=C(C=CC(=O)Nc1ccc(F)cc1F)Nc1ccc(F)cc1F 0.37%
O=S1(=O)c2ccc(Br)cc2OC[C@H](Cc2ccccc2)N1Cc1cn(Cc2ccccc2)nn1 -4.73%
O=C(NCCc1c[nH]c2ccccc12)OCc1cn(-c2c(F)cccc2F)nn1 -1.59%

activation, active:
Cc1cc(-n2cnc(-c3cn(C)nc3C)n2)no1 8.03%
COC(=O)c1ccc(/C=C2/C(=O)Oc3ccccc32)cc1 10.5%
COC(=O)Cc1nnn2c1[C@H](C)[C@H](c1ccccc1[N+](=O)[O-])OCC2 9.58%
Cc1ccc(NC(=O)c2cnc(SCC(=O)NCC3CCCO3)n(C)c2=O)cc1 (stereo not drawn) 8.79%
O=C1Cc2cc(S(=O)(=O)Nc3cccc(F)c3)ccc2N1 9.16%
Cc1ccc(-c2nc3ccc(Cl)cn3c2Cc2ccccc2)cc1 10.1%
COc1ccc(S(=O)(=O)NC(C)C(=O)N2CCCCCC2)cc1 (stereo not drawn) 8.03%
COc1cc(CN2CCC(C(N)=O)CC2)ccc1OCc1ccccc1 10.4%
C1=C(CCNc2ncnc3c2cnn3-c2ccccc2)CCCC1 10.2%
CCCN1C(=O)C(Cc2nc3ccccc3c(=O)n2-c2ccccc2)c2cc(C)ccc21 (stereo not drawn) 8.92%
O=C(NCc1ccccn1)c1cnc2sccn2c1=O 8.52%
CC(C)C[C@H]1CNC(=O)C(=O)N1C[C@H]1CCCN1C[C@H](Cc1ccc(O)cc1)N1C[C@H](CC(C)C)N(CC2CCCCCC2)C(=O)C1=O 8.41%
CCNC(=S)N1CCN(c2ncccn2)CC1 8.35%
Cc1cc(C)n2nc(CNS(=O)(=O)c3c(F)c(F)c(F)c(F)c3F)nc2n1 9.77%
O=C(CSc1nc2ccccc2[nH]1)c1cccs1 8.32%
COc1ccc(C(=O)Nc2ccc3c(c2)OCO3)cc1OC 16.7%
CC(C)c1ccc(NC(=S)NC2CC3C=CC2C3)cc1 (stereo not drawn) 8.66%
COc1cc(/C=N/NC(=O)c2ccccc2)ccc1OS(=O)(=O)c1ccccc1 11.6%
CCOC(=O)c1c(C)[nH]c(C2=NNC(=NC(C)COC)SC2)c1C (stereo not drawn) 10.5%
